Measurements: PubChem BioAssay (NCATS)
Values joined by “and” are separate entries in the source; they are usually repeats but may differ in a detail not shown here. Equal entries are not always repeated. Results filed as inconclusive are left out. Active and inactive are the calls of the source. Unless noted, the call rests on the fitted dose curve; in most records, active means well fitted curve in the direction sought with a large enough effect; inconclusive means small, poorly fitted or top-dose-only effect, or another doubt; inactive means no such curve, though single readings can be large; an effect the other way counts as inactive or inconclusive.

Legend:
[1] = Cell Viability - BJ (AID 421; calls by dose curve;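 further: potency means the concentration at half of the fitted maximal effect; cells exposed to compound for 40 hours at 37 °C before readout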); conditions: BJ fibroblast viability, qHTS
Summary of the method: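 Cytotoxicity as drop in intracellular ATP (CellTiter-Glo, 20 min RT) after 40 hr compound exposure of BJ fibroblasts at 37 °C. Titrations scaled between DMSO and 100 uM tamoxifen, Hill-fitted for AC50.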

[2] = Cell Viability - HepG2 (AID 433; calls by dose curve;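 further: potency means the concentration at half of the fitted maximal effect; potency for ATP loss meaning cytotoxicity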); conditions: qHTS
Summary of the method: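 Read-out is luciferase-based quantitation of cellular ATP as a measure of viable HepG2 cells after 40 h treatment at 37 °C. Signal decrease is scaled between DMSO-only and 100 uM tamoxifen controls, with AC50 fitted by the Hill equation.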

[3] = Cell Viability - Mesenchymal (AID 546); conditions: mesenchymal cells viability, qHTS; activity change, negative = cytotoxicity: at 91.7 µM (top of the series);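 further: cells exposed to compound for 40 hours before reading; 0% = DMSO only and -100% = 100 µM tamoxifen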
Summary of the method: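 Human kidney mesenchymal cells from normal renal glomeruli, 1000 cells/well, rested 5 hr at 37 °C, then treated 40 hr at 37 °C in complete medium. Cellular ATP read by CellTiter-Glo luminescence; AC50 from Hill-equation fits.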

[4] = Cell Viability - LYMP1-003 - Assay at 40 hr (AID 964); conditions: LYMP1-003 lymphoblastoid viability; series mostly up to 92.2 µM; further: on the % scale 0 is the no-effect control and ±100 the full control effect; nearly all actives have a fitted effect of over 60% in size
Summary of the method: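 Cells were seeded at 2500 per well and incubated 5 hr at 37 C. Compounds were added across a concentration series and left 40 hr at 37 C. CellTiter-Glo was added for 30 min at room temperature before luminescence reading.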

[5] = Cell Viability - LYMP2-025 (AID 976); conditions: LYMP2-025 lymphoblastoid cell viability; series mostly up to 92.2 µM;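 further: plate controls were DMSO only for no effect and tetraoctylammonium bromide control for full effect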
Summary of the method: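 Seed 2500 LYMP2-025 cells/well; 5 hr at 37 C; add compound; 24 hr at 37 C; add CellTiter-Glo; 30 min RT; read luminescence. AC50 from Hill-modelled concentration-response.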

[6] = Cell Viability - LYMP2-002 (AID 977); conditions: LYMP2-002 lymphoblastoid cell viability, qHTS; series mostly up to 92.2 µM;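 further: compound exposure lasted 24 h at 37 °C; plate controls were DMSO only for no effect and 92 µM tetraoctylammonium bromide for full effect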
Summary of the method: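 Human lymphoblastoid LYMP2-002 cells, 2500 per well, exposed to compounds for 24 h at 37 C in complete medium; viability read as intracellular ATP by CellTiter-Glo luminescence, AC50 from Hill fits.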

[7] = Cell Viability - LYMP2-008 (AID 980); conditions: LYMP2-008 lymphoblastoid cell viability, qHTS; series mostly up to 92.2 µM; further: on the % scale 0 is the no-effect control and ±100 the full control effect; nearly all actives have a fitted effect of over 60% in size
Summary of the method: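 qHTS, human lymphoblastoid line, 2500 cells/well; 5 hr preincubation, 24 hr compound, 37 C. CellTiter-Glo ATP luminescence. AC50 via Hill equation. Tetraoctylammonium bromide positive control.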

[8] = Cell Viability - LYMP2-014 (AID 983); conditions: LYMP2-014 lymphoblastoid cells, viability qHTS; series mostly up to 92.2 µM;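 further: plate controls were DMSO only for no effect and 92 µM tetraoctylammonium bromide for full effect; nearly all actives have a fitted effect of over 50% in size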
Summary of the method: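 Luminescent ATP signal (CellTiter-Glo, 30 min at room temperature) serves as the viability read-out after 24 hr compound exposure at 37 C. Cells were seeded at 2500 per well and settled 5 hr beforehand.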

[9] = Cell Viability - LYMP2-016 (AID 984); conditions: LYMP2-016 lymphoblastoid cell viability, qHTS; series mostly up to 92.2 µM; further: on the % scale 0 is the no-effect control and ±100 the full control effect; nearly all actives have a fitted effect of over 55% in size
Summary of the method: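 Cells were seeded at 2500 per well and rested 5 hr before a 24 hr compound exposure at 37 C. Viability was then gauged as cellular ATP by luciferase luminescence, with AC50 values fitted to the Hill equation.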

[10] = Cell Viability - LYMP2-020 (AID 986); conditions: series mostly up to 92.2 µM;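 further: plate controls were DMSO only for no effect and tetraoctylammonium bromide at 92 µM for full effect; nearly all actives have a fitted effect of over 55% in size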
Summary of the method: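 Luminescent ATP signal (CellTiter-Glo, 30 min at room temperature) is the read-out after 24 h compound treatment of lymphoblastoid cells at 37 C. AC50 values come from Hill-equation fits across concentrations.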

[11] = Cell Viability - LYMP2-026 (AID 989); conditions: LYMP2-026 lymphoblastoid cell viability, qHTS; series mostly up to 92.2 µM; further: on the % scale 0 is the no-effect control and ±100 the full control effect; nearly all actives have a fitted effect of over 50% in size
Summary of the method: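 Luminescent ATP signal (CellTiter-Glo, 30 min room temperature) measures viable lymphoblastoid cells after 24 hr compound treatment at 37 C. Decreased ATP reflects acute toxicity; AC50 values come from Hill-equation modeling.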

[12] = Cell Viability - LYMP1-002 - Assay at 40 hr (AID 994); conditions: LYMP1-002 lymphoblastoid cell viability; series mostly up to 92.2 µM;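 further: 0% = DMSO only and full inhibition = 92 µM tetraoctylammonium bromide; nearly all actives have a fitted effect of over 60% in size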
Summary of the method: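 Luminescent ATP signal served as the viability readout, with decreases taken as toxicity. Cells were treated with compounds across a concentration range for 40 hours at 37 C, and AC50 values came from standard Hill modeling.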

[13] = qHTS assay for small molecule antagonists of retinoid X receptor alpha signaling (AID 588546; active means well fitted inhibition curve with a large enough effect in the signal ratio, with a control signal flat, not every such curve was filed as active; the % refers to the signal ratio;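 further: cells stimulated with 9-cis-retinoic acid as agonist; on the % scale 0 is the no-effect control and ±100 the full control effect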); conditions: HEK293T RXRa-UAS-bla, beta-lactamase ratio, antagonist mode; measured here: W530 green channel, cytotoxicity proxy
Summary of the method: (§1)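 Beta-lactamase reporter inhibition, read as CCF4 fluorescence ratio (ex 405, em 460/530 nm) after 2 h at RT. HEK293T UAS-bla cells, 2500/well, were stimulated with 9-cis-RA at 500 or 100 nM final alongside test compound for 18 h at 37 C.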

[14] = target: Retinoic acid receptor RXR-alpha (Homo sapiens) (UniProt P19793); experiment: as above; conditions: HEK293T RXRa-UAS-bla, beta-lactamase ratio, antagonist mode
Retinoic acid receptor RXR-alpha (Homo sapiens), sequence (P19793 whole entry, looked up): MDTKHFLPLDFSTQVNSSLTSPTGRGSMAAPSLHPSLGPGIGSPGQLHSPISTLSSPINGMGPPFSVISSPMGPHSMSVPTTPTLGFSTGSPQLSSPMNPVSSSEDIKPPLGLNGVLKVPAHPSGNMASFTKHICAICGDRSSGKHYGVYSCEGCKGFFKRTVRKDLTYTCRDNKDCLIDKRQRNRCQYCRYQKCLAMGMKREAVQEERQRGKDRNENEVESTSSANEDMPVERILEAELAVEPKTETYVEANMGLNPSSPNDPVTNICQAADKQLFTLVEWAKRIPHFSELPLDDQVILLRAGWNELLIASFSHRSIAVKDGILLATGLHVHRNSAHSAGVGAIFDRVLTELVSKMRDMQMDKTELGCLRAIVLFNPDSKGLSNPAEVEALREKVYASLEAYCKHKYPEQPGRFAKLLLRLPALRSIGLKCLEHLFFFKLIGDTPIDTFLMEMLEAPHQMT
Summary of the method: as §1

[15] = qHTS assay for environmental chemicals that activate the Aryl hydrocarbon Receptor (AhR) signaling pathway (AID 651777); conditions: 1A2-DRE human hepatoma cells, luciferase, 24 h; activation: stronger effect = higher value; further: % of control where 0% means no effect; nearly all actives have a fitted effect of over 15% in size
Summary of the method: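 Quantitative HTS in stably transfected human liver-derived cells whose luciferase gene sits downstream of the CYP1A2 promoter and dioxin response element. After 24 hr exposure at 37 C, One-Glo luminescence was measured.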

[16] = qHTS assay for cell viability of HEK293 cells (AID 743288); conditions: ATP luminescence (CellTiter-Glo), 18 h; max response: stronger effect = lower value; further: on the % scale 0 is the no-effect control and ±100 the full control effect; nearly all actives have a fitted effect of over 50% in size
Summary of the method: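 HEK293 parental, 2,000 cells/well; ≥5 h pre-incubation 37 C; pintool compound addition; 18 h, 37 C; CellTiter-Glo 30 min RT; luminescence read.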

[17] = Cell Viability - LYMP2-004 (AID 966); conditions: LYMP2-004 lymphoblastoid cell viability, qHTS; series mostly up to 92.2 µM;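 further: plate controls were DMSO only for no effect and tetraoctylammonium bromide control for full effect; nearly all actives have a fitted effect of over 65% in size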
Summary of the method: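 Cells seeded 2500/well, rested 5 hr at 37 C, dosed across a concentration series, incubated 24 hr at 37 C, then CellTiter-Glo added for 30 min at room temperature and luminescence read. Hill fitting gave AC50.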

[18] = Cell Viability - LYMP2-021 (AID 974); conditions: LYMP2-021 lymphoblastoid cells viability; series mostly up to 92.2 µM;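 further: compound exposure lasts 24 hours at 37 °C; on the % scale 0 is the no-effect control and ±100 the full control effect; nearly all actives have a fitted effect of over 55% in size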
Summary of the method: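 Plate 2500 lymphoblastoid cells per well and incubate 5 hr at 37 C. Add compounds over a concentration range and incubate 24 hr at 37 C. Add CellTiter-Glo, wait 30 min at room temperature, read luminescence.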

[19] = Cell Viability - LYMP2-018 (AID 985); conditions: LYMP2-018 lymphoblastoid cells, viability (qHTS); series mostly up to 92.2 µM;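 further: plate controls were DMSO only for no effect and tetraoctylammonium bromide at 92 µM for full effect; nearly all actives have a fitted effect of over 50% in size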
Summary of the method: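 Luminescent ATP signal (CellTiter-Glo, read after 30 min at room temperature) reports viable cells after 24 hr compound treatment at 37 C. Concentration-response data were fitted to the standard Hill equation for AC50.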

[20] = Cell Viability - LYMP2-022 (AID 987); conditions: LYMP2-022 lymphoblastoid cell viability; series mostly up to 92.2 µM;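 further: 0% = DMSO alone and full effect = tetraoctylammonium bromide at 92 µM; nearly all actives have a fitted effect of over 55% in size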
Summary of the method: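 qHTS: human lymphoblastoid cells 2500/well; 5 hr 37 C; cpd added; 24 hr 37 C; CellTiter-Glo, 30 min RT; luminescence. AC50 via Hill fit; tetraoctylammonium bromide positive ctrl.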

Nc1ccc(-c2ccc(N)c(O)c2)cc1O
inactive: Potency [1] > 92 µM | Potency [2] > 92 µM | Potency [3] | Potency [4] | Potency [5] | Potency [6] | Potency [7] | Potency [8] | Potency [9] | Potency [10] | Potency [11] | Potency [12] | max response [14] -12% | activation [15] -0.254% | max response [16] -18.5%
-41.6%: max response [13]

O=[N+]([O-])c1ccccc1Nc1ccccc1
inactive: Potency [1] > 92 µM | Potency [2] > 92 µM | Potency [3] | Potency [4] | Potency [17] | Potency [18] | Potency [5] | Potency [6] | Potency [7] | Potency [8] | Potency [9] | Potency [19] | Potency [10] | Potency [20] | Potency [11] | Potency [12] | max response [14] 0.845% | activation [15] 1.93% | max response [16] -4.25%
-9.17%: max response [13]

O=CC(=O)c1ccccc1
inactive: Potency [1] > 92 µM | Potency [2] > 92 µM | Potency [3] | Potency [4] | Potency [5] | Potency [8] | Potency [9] | Potency [10] | Potency [12] | max response [14] 6.37% | activation [15] 0.568% | max response [16] -4.94%
-7.19%: max response [13]

Nc1cc(C(=O)O)c(O)c(S(=O)(=O)O)c1
inactive: Potency [1] > 92 µM | Potency [2] > 92 µM | Potency [3] | Potency [4] | Potency [17] | Potency [18] | Potency [5] | Potency [6] | Potency [7] | Potency [8] | Potency [9] | Potency [19] | Potency [10] | Potency [20] | Potency [11] | Potency [12] | max response [14] 3.86% | activation [15] -2.49% | max response [16] -1.32%
12.7%: max response [13]

Nc1cnn([C@@H]2O[C@H](CO)[C@@H](O)[C@H]2O)c(=O)n1
inactive: Potency [1] > 92 µM | Potency [2] > 92 µM | Potency [3] | Potency [4] | Potency [17] | Potency [18] | Potency [5] | Potency [6] | Potency [7] | Potency [8] | Potency [9] | Potency [19] | Potency [10] | Potency [20] | Potency [11] | Potency [12] | max response [14] -17.1% | max response [16] 3.95%
8.26%: max response [13]

O=C(Cl)c1ccc([N+](=O)[O-])cc1
-4.54%: max response [13]
inactive: Potency [1] > 92 µM | Potency [2] > 92 µM | Potency [3] | Potency [4] | Potency [17] | Potency [18] | Potency [5] | Potency [6] | Potency [7] | Potency [8] | Potency [9] | Potency [19] | Potency [10] | Potency [20] | Potency [11] | Potency [12] | max response [14] 11.8% | max response [16] 0.724%

CCOC(=O)C1OC1c1ccccc1 (stereo unspecified)
inactive: Potency [1] > 92 µM | Potency [2] > 92 µM | Potency [3] | Potency [4] | Potency [17] | Potency [18] | Potency [5] | Potency [6] | Potency [7] | Potency [8] | Potency [9] | Potency [19] | Potency [10] | Potency [20] | Potency [11] | Potency [12] | max response [14] 9.69% | activation [15] -0.0092% | max response [16] -1.14%
-0.854%: max response [13]

O=C(O)/C=C/c1ccc(/C=C/C(=O)O)cc1
-0.222%: max response [13]
inactive: Potency [1] > 92 µM | Potency [2] > 92 µM | Potency [3] | Potency [4] | Potency [17] | Potency [18] | Potency [5] | Potency [6] | Potency [7] | Potency [8] | Potency [9] | Potency [19] | Potency [10] | Potency [20] | Potency [11] | Potency [12] | max response [14] 14.1% | activation [15] 0.407% | max response [16] -14.7%

O=C(OCc1ccccc1)c1ccccc1O
-7.45% and -18.3%: max response [13]
inactive: Potency [1] > 92 µM | Potency [2] > 92 µM | Potency [3] | Potency [4] | Potency [17] | Potency [18] | Potency [5] | Potency [6] | Potency [7] | Potency [8] | Potency [9] | Potency [19] | Potency [10] | Potency [20] | Potency [11] | Potency [12] | max response [14] -0.686% and -0.189% | activation [15] -0.76% and -0.296% | max response [16] 9.47% and -5.04%

Cc1ccc(S(N)(=O)=O)cc1
-1.11% and -7.98%: max response [13]
inactive: Potency [1] > 92 µM | Potency [2] > 92 µM | Potency [3] | Potency [4] | Potency [17] | Potency [18] | Potency [5] | Potency [6] | Potency [7] | Potency [8] | Potency [9] | Potency [19] | Potency [10] | Potency [20] | Potency [11] | Potency [12] | max response [14] 8.77% and 1.7% | activation [15] -0.842% | max response [16] -5.31% and -1.83%

C=CC(C)(O)CCCC(C)CCCC(C)CCCC(C)C (stereo unspecified)
inactive: Potency [1] > 92 µM | Potency [2] > 92 µM | Potency [3] | Potency [4] | Potency [17] | Potency [18] | Potency [5] | Potency [7] | Potency [8] | Potency [9] | Potency [19] | Potency [10] | Potency [20] | Potency [11] | Potency [12] | max response [14] 7.39% | activation [15] -0.417% | max response [16] -8.32%
-10.2%: max response [13]
